# Bioassay records (PubChem)
# An excerpt weighted towards active compounds, which were near 3% of everything screened.
# pS6 MEF inh = inhibitors of mTORC1 signaling in Tsc2-/- p53-/- MEF cells; Potency, µM (doses to about 38.3 µM), most hits filed as inhibitors; AID 493208; Tsc2-/- p53-/- MEF, phospho-rpS6 immunofluorescence/PI, 24 h; actives 0.78% (n = 44,000); note: nearly all actives have a fitted effect of over 50% in size
#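 Tsc2-/-, p53-/- MEFs (empty-vector stable line) in DMEM + 10% FBS were treated with compounds 24 h at 37 degree Celsius, fixed, and immunostained for phospho-rpS6 (Alexa-488) with propidium iodide counterstain. Laser-scanning cytometry gave % positive cells, normalized against 7.5 nM rapamycin and DMSO.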
# p53null 32C tox = selectivity test: cytotoxicity in p53 null cells, permissive temperature. H1299-neo p53 null cells, ATP luminescence, 24 h, 32C. Potency, µM (doses to about 46.1 µM), hits mostly cytotoxic. actives 0.62% (n = 55,000). AID 903; note: nearly all actives have a fitted effect of over 55% in size
#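 H1299-neo, 600 cells/well; overnight 37C; cpd up to 46 uM, 24 h at 32C; ATPlite luminescence after 20 min RT; normalized to DMSO (0%) and tamoxifen 100 uM (100% kill); Hill-fit AC50.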
# PMP22 txn = modulates PMP22 transcription in S16 Schwann cells; S16 Pmp22-F2sN Schwann cells, FLuc/NLuc coincidence luminescence, 24 h; Potency, µM (series often up to 57.5 µM), most hits filed as inhibitors; actives 2% (n = 43,000); active = clear falling dose curves in both reporters; inconclusive = both reporters move, but less clearly or upward; inactive = either reporter flat; the % is the NLuc reporter signal
#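 qHTS, 1536-well. Cells seeded, compounds added by pin tool, 24 h 37C. Nano-Glo reagent 1 (lysis/FLuc), 10 min RT, read; Stop&Glo, 10 min RT, read NLuc.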
# S16 F2sN tox = cytotoxicity in S16 Pmp22-F2sN Schwann cells; S16 Pmp22-F2sN Schwann cells (luciferase reporters placed in the Pmp22 gene) viability, CellTiter-Glo, 24 h; Potency, µM (titrated, usually from 57.5 µM), actives largely listed as cytotoxic; actives 0.48% (n = 43,000); AID 1508642; note: nearly all actives have a fitted effect of over 65% in size
#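 S16 Schwann cells carrying the Pmp22-F2sN reporter, seeded in 1536-well format, were exposed to library compounds for 24 h at 37C. Viability was read as CellTiter-Glo luminescence after 15 min at room temperature.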
# OvCa metastasis = blocks SKOV3ip1 adhesion and invasion in omental model; SKOV3ip1-GFP adhesion/invasion on 3D omental model, fluorescence; Potency, µM (top dose mostly 45.8 µM), usual class: inhibitors; actives 0.1% (n = 46,000); note: nearly all actives have a fitted effect of over 65% in size
#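 A 3D layer of primary human omental fibroblasts, mesothelial cells, fibronectin and collagen I, grown 48 hr, received SKOV3ip1-GFP cells in serum-free medium plus compounds at 0.36-46 umol/L. After 2 hr RT and 16 hr 37 C, fixed adherent GFP cells were counted; normalized to DMSO and tomatine.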
# p53null 39C kill = selectivity test: cytotoxicity in p53 null cells, nonpermissive temperature | actives 0.97% (n = 55,000) | Potency, µM (series often up to 46.1 µM), actives largely listed as cytotoxic | H1299 p53-null (neo) cells, 39C, ATPlite viability, 24 h; note: nearly all actives have a fitted effect of over 50% in size
#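 Following overnight plating at 37C (600 cells/well), H1299-neo or H1299-p53A138V cells are dosed up to 46 uM. Incubation lasts 24 hr at 39C before ATP detection.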
# A number is an active result; n = inactive; u = inconclusive; x = not tested or not shown; [ ] = remark or other dose. Unless noted, calls come from the whole dose curve; as a rule, active = well fitted curve in the direction sought with a large enough effect; inconclusive = small, poorly fitted or top-dose-only effect, or another doubt; inactive = no such curve, though single readings can be large; an effect the other way counts as inactive or inconclusive.
SMILES,pS6 MEF inh,p53null 32C tox,PMP22 txn,S16 F2sN tox,OvCa metastasis,p53null 39C kill
CCC1CCCCN1CCCNC(=O)c1ccc2c(c1)N(Cc1ccc(Cl)cc1)C(=O)c1ccccc1S2(=O)=O (centres undefined),u,n,u,u,n,25µM
O=C(CC1(O)C(=O)Nc2cc(Cl)cc(Cl)c21)c1ccccc1O (centres undefined),x,n,x,x,x,n
Cc1ccccc1OCCn1c(CCNC(=O)C2CCCCC2)nc2ccccc21,n,n,n,n,u,n
CCS(=O)(=O)c1ncc(Cl)c(C(=O)N2CCN(c3cccc(Cl)c3)CC2)n1,2.6µM,u,u,4.5µM,n,3.2µM
CC(C)c1ccc(S(=O)(=O)/N=C2/C=C(Sc3ncn[nH]3)C(=O)c3ccccc32)cc1,x,6.3µM,x,x,x,x
CC1=C(C(=O)Nc2cc3cn[nH]c3cc2F)C(c2ccc(Cl)cc2F)N=C(c2ccnc(Cl)c2)N1 (centres undefined),x,x,x,x,n,x
COc1ccc(-n2nc3c(N4CCC(C(=O)NCCc5ccccc5)CC4)nnc(C)c3c2C)cc1,n,n,n,n,n,n
O=C(COc1ccccc1)N(Cc1cccnc1)c1nc2ccc(F)cc2s1,n,n,n,n,n,n
COc1ccc2c(c1)Cc1sc(NC(=O)c3cccc(C)c3)nc1-2,n,n,n,n,n,n
COc1ccc(OC)c(C2CC(=O)c3c([nH]c(C(=O)OCc4ccc(C)cc4)c3C)C2)c1 (centres undefined),6.6µM,n,n,u,n,n
CCOc1ccccc1/C=C/c1onc(C)c1S(=O)(=O)N1CCC(C(=O)N(CC)CC)CC1,n,n,u,u,n,n
Cc1cc(Nc2cc(NC(=O)c3c(Cl)cccc3Cl)ccn2)nc(N)n1,x,x,x,x,n,x
COc1nccc(-c2c(-c3ccc(F)cc3)ncn2C2CCNCC2)n1,x,x,x,x,n,x
CC(C)c1cc(-c2n[nH]c(=O)n2-c2ccc3c(ccn3C)c2)c(O)cc1O,x,x,x,x,n,x
Cc1cc(Nc2cccc(Cl)c2)nc2ccc(NC(=O)c3cccnc3)cc12,n,u,u,u,n,25µM
CCN(CC)CCOC(=O)c1ccc(NC(=O)c2nn(-c3ccc(C)cc3)c(=O)c3c2c2ccccc2n3C)cc1,0.93µM,6.3µM,5.1µM,4.5µM,u,4µM
C=C1[C@H](n2cnc3c(=O)[nH]c(N)nc32)C[C@H](O)[C@H]1CO,x,x,x,x,n,x
CC(C)(C)c1ccc(/C=C/C(=O)Nc2ccc(S(N)(=O)=O)cc2)cc1,n,25µM,u,u,n,u
COC(=O)CN1C(=O)C(C)(C)c2cc(S(=O)(=O)Nc3ccc(Br)cc3F)ccc21,13µM,n,n,n,n,n
Cc1ccc(C2c3c(-c4cc(C)ccc4O)n[nH]c3C(=O)N2Cc2ccco2)cc1 (centres undefined),u,18µM,u,u,u,u
O=S(=O)(c1ccc(-c2csc(=Nc3ccc(F)cc3)n2CCCCCCO)cc1)N1CCCC1,u,n[9.22 µM],8.8µM,18µM,n,u
CCOc1ccc(Cc2cc([C@@H]3O[C@H](CO)[C@@H](O)[C@H](O)[C@@H]3O)ccc2Cl)cc1,x,x,x,x,n,x
CC1CCCN(CCCNC(=O)c2ccc3c(c2)N(Cc2ccc(Cl)cc2)C(=O)c2ccccc2S3(=O)=O)C1 (centres undefined),13µM,u,u,u,u,16µM
Cc1cc(C)c(-c2n[nH]c3c2C(c2ccccc2F)N(Cc2ccco2)C3=O)c(O)c1 (centres undefined),13.1µM,n,u,n,n,15.8µM
COc1ccc(F)cc1S(=O)(=O)NCC(c1ccco1)S(=O)(=O)c1cccs1 (centres undefined),n,n,9.46µM,12.6µM,n,n
SMILES,pS6 MEF inh,p53null 32C tox,PMP22 txn,S16 F2sN tox,OvCa metastasis,p53null 39C kill
C[C@]12CCC(=O)C=C1CC[C@@H]1[C@H]2[C@@H](O)C[C@@]2(C)[C@H]1CC[C@]2(O)C(=O)CO,x,x,x,x,n,x
O=C(NCCc1nc2ccccc2n1CCOc1ccc(Cl)cc1)C1CCCCC1,n,n,x,x,x,13µM
CCOc1cc(C(=O)Nc2ccc(Cl)c(-c3nc4ccccc4[nH]3)c2)cc(OCC)c1OCC,x,x,x,x,n,x
N#CC[C@H](C1CCCC1)n1cc(-c2ncnc3[nH]ccc23)cn1,x,x,x,x,n,x
Nc1ncnc2c1c(-c1cccc(OCc3ccccc3)c1)cn2C1CC(CN2CCCC2)C1 (centres undefined),x,x,x,x,n,x
CCc1ccc(NC(=O)N2CCN(c3nnc(C)c4c(C)n(-c5ccc(Cl)cc5)nc34)CC2)cc1,n,u,u,n,n,20µM
Oc1ccc2ccccc2c1SSc1c(O)ccc2ccccc12,x,x,x,x,26µM,x
CCOC(=O)C=C[C@H](C[C@@H]1CCNC1=O)NC(=O)[C@@H](CC(=O)[C@@H](NC(=O)c1cc(C)on1)C(C)C)Cc1ccc(F)cc1,x,x,x,x,n,x
Cc1nc(N)sc1-c1ccnc(Nc2ccc(N3CCOCC3)cc2)n1,x,x,x,x,n,x
Cc1cccc(N/C=C/C(=O)c2cccs2)c1C,x,14µM,x,x,x,x
Cc1ccc(C)c(S(=O)(=O)NCC(c2ccco2)S(=O)(=O)c2ccc(F)cc2)c1 (centres undefined),7.36µM,n,n,n,n,u
Cc1cccc(OC(=O)c2cc(-c3ccc4c(c3)OCCO4)on2)c1C,n,16µM,n,n,n,32µM
CC1=C(C(=O)Nc2cc3cn[nH]c3cc2F)C(c2ccc(C(F)(F)F)cc2)CC(=O)N1 (centres undefined),x,x,x,x,n,x
COC(=O)c1c(-c2ccc(Cl)cc2)noc1N1CCN(c2ccc(OC)cc2)CC1,n,n,6µM,u,n,u
COC(=O)c1c(C)oc2ccc(N(C(=O)c3ccncc3)S(=O)(=O)c3ccc(OC)cc3)cc12,u,n,5.3µM,u,n,u
Cc1c(Cl)ccc2sc(NC(=O)c3ccc(S(=O)(=O)N4CCCc5ccccc54)cc3)nc12,15µM,n,n,n,n,n
Cc1nn(-c2ccccc2)c2sc(C(=O)Nc3ccccc3Br)cc12,n,n,n,n,n,n
Cn1cc(C(=O)N/N=C/c2cccs2)c2ccccc21,x,n,x,x,x,n
O=C1c2c(O)cc(O)cc2O[C@H](c2cc(O)c(O)c(O)c2)[C@H]1O,x,x,x,x,n,x
CCc1ccc(N2CCn3c2nc2c3c(=O)n(Cc3c(F)cccc3Cl)c(=O)n2C)cc1,n,n,n,n,n,12.6µM
O=C(O)C(=O)Nc1cccc(C2=NN=N[N]2)c1,x,x,x,x,n,x
CCC[C@H](NC(=O)C(C#N)=Cc1cccc(Br)n1)c1ccccc1,x,x,x,x,12µM,x
COc1c(OCCCN2CCOCC2)ccc2c3n(c(=NC(=O)c4cnc(N)nc4)nc12)CCN3,x,x,x,x,n,x
CC1CCCN(C(=O)CSc2c3c(nc4cc(Cl)ccc24)CCCC3)C1 (centres undefined),u,n,u,n,n,16µM
